# Calls of active or inactive are those of the source. Calls come from the whole dose curve; as a rule, active = well fitted inhibition curve with a large enough effect in the repeat runs (not every such curve was filed as active); inconclusive = weak or mixed curves; inactive = flat fitted curve, though single readings scatter.
# Target: Thyrotropin-releasing hormone receptor (Homo sapiens) (UniProt P34981)
# Test: qHTS assay to identify small molecule antagonists of the thyrotropin-releasing hormone receptor (TRHR) signaling pathway (AID 1346877)
# Settings: TRHR-HEK293, TRH-induced calcium fluorescence, antagonist mode; series mostly up to 51.3 µM
# Source text: National Center for Advancing Translational Sciences [NCATS]
# NIH Chemical Genomics Center [NCGC]
# U.S. Environmental Protection Agency [EPA]
# National Institutes of Environmental Health Sciences [NIEHS]
# National Toxicology Program [NTP]
# U.S. Food and Drug Administration [FDA]
# Thyrotropin-releasing hormone (TRH) receptor (TRHR) is a G-protein-coupled receptor which binds the tripeptide thyrotropin releasing hormone. TRHR is found in the brain and, when bound by TRH, acts (through phospholipase C) to increase intracellular inositol trisphosphate. It plays a crucial role in the anterior pituitary where it controls the synthesis and secretion of thyroid stimulating hormone and prolactin. The TRHR-Hek293 assay is a cell-based assay, and it has the potential to screen G protein-coupled receptors. A compound/drug can either activate (agonist) or suppress (antagonist) GPCRs that can be monitored by levels of intracellular calcium. In this assay, the Tox21 10K compound library was screened to identify potential TRHR antagonists.
# Tox21 Assay Protocol Summary:
# The TRHR-Hek293 cells were dispensed at 1500cells/4uL/well in 1536-well black-clear bottom plates using a Multidrop dispenser. After the assay plates were incubated at a 37 C/5% CO2 incubator for 18 hours, 4 uL of Dye-Loading Solution was added to each well. The plates were incubated at 37 C for 2 hours. For agonist mode, 23 nL of compounds dissolved in DMSO, positive controls or DMSO only was transferred to the assay plate by a pin tool. The fluorescence intensity in the plates was measured using FDSS 7000EX kinetic plate reader for 3 min at 1 sec intervals. For antagonist mode, 23 nL of compounds dissolved in DMSO, positive controls or DMSO only was transferred to the assay plate by a pin tool. After 5 min incubation at room temperature, 1 uL of TRH was added on the top of the cell/compound mixtures to achieve a final agonist concentration of 1 nM. The fluorescence intensity in the plates was measured using FDSS 7000EX kinetic plate reader for 3 min at 1 sec intervals. Each test compound was measured at 15 concentrations and in triplicates.
# % is set by controls: 0 for no effect and ±100 for the full control effect.
# Chain of Thyrotropin-releasing hormone receptor (Homo sapiens) (P34981 whole entry, looked up): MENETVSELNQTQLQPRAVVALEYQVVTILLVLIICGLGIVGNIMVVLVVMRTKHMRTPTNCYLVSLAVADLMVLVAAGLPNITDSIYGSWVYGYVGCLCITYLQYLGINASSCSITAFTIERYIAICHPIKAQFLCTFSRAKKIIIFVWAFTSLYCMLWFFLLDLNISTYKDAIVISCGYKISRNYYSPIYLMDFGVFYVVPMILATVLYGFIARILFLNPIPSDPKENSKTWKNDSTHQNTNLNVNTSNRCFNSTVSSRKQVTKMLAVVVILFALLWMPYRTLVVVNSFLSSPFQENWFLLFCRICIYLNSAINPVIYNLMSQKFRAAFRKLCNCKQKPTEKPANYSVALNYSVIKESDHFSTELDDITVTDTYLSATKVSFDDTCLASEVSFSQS
SMILES,outcome,"activity, negative = inhibition"
Cc1nc2ccc(Cl)cc2[nH]1,inactive,–
O=c1[nH]c(=O)c2cn[nH]c2[nH]1,inactive,–
CCCCCCCC(=O)N(C)C,inactive,–
CC(=O)/C=C/C=C1/C2CCC(C2)C1(C)C (stereo not given),inactive,–
CCCCCCCOC(C)=O,inactive,–
C=CCCCCCCCCOC(C)=O,inactive,–
O=C(c1ccccc1)c1cccc(O)c1,inactive,–
CCc1ncc(C)[nH]1,inactive,–
C=CCn1cc[n+](C)c1,inactive,–
CC[C@@]1(c2ccccc2)NC(=O)N(C)C1=O,inactive,–
Clc1cc(Cl)c(Cl)c(Cl)c1Cl,inactive,–
COc1cc(NS(=O)(=O)c2ccc(N)cc2)ncn1,inactive,–
CC1(C)C(=O)C(C)(C)C1=O,inactive,–
CCCCCCCCOCCC#N,inactive,–
COC(=O)c1ccccc1Cl,inactive,–
CCNC(=O)C(C)OC(=O)Nc1ccccc1 (stereo not given),inactive,–
COCCCOc1cc(C[C@@H](C[C@H](N)[C@@H](O)C[C@H](C(=O)NCC(C)(C)C(N)=O)C(C)C)C(C)C)ccc1OC,inactive,–
Nc1nc(Cl)cc(Cl)n1,inactive,–
C=CC(=O)OCC[N+](C)(C)C,inactive,–
CCCCc1ccc(Cl)cc1,inactive,–

SMILES,outcome,"activity, negative = inhibition"
CCCC(=O)C(CC)Sc1ccoc1C (stereo not given),inactive,–
CCCc1ccc(O)c(OC)c1,inactive,–
CNC(C)=O,inactive,–
C/C(=N\O)c1ccc(OCC(=O)N2CCCCC2)cc1,inactive,–
C=CCCCCCCCCCCCCCC,–,2.16% [at 10.5 µM] (inactive)
C/C=C(\C)C=O,inactive,–
CC(=O)O[C@@H]1CC2C3CCc4cc(OC(=O)c5ccccc5)ccc4C3CCC2(C)[C@H]1OC(C)=O (stereo not given in full),inactive,–
CC(C)(C)NCC(O)COc1cccc2c1CCC(=O)N2 (stereo not given),inactive,–
CCCCS,inactive,–
CC(C)=CCC/C(C)=C\C#N,inactive,–
CC/C=C\CCOC(=O)c1ccccc1,inactive,–
CCC(C)(C)C,inactive,–
C/C=C/C(=O)CCCC,inactive,–
CC(CN1CC(=O)NC(=O)C1)N1CC(=O)NC(=O)C1 (stereo not given),inactive,–
COC(=O)c1ccc(NC(C)=O)cc1OC,inactive,–
CC1=C(O)C(=O)CO1,inactive,–
COc1cnc(NS(=O)(=O)c2ccc(N)cc2)nc1,inactive,–
CCOc1ccccc1OCCN[C@H](C)Cc1ccc(OC)c(S(N)(=O)=O)c1,inactive,–
CC(C)(C)C(=O)CCc1ccc(Cl)cc1,inactive,–
Cc1cc(C)c(N)c(Cl)c1,inactive,–
